Test results reported in PubChem BioAssay AID623995 (National Center for Advancing Translational Sciences (NCATS), 2012).
This is one part of the list. Results filed as inconclusive are left out. Values without a mark were called inactive. Activity calls are given as the source filed them. Calls follow the shape of the dose curve; as a rule, active = well fitted inhibition curve with a large enough effect; inconclusive = small, poorly fitted or top-dose-only effect; inactive = no such curve, though single readings can be large or run the other way.

Each compound was assayed against Isocitrate dehydrogenase [NADP] cytoplasmic (Homo sapiens) (UniProt O75874) (assay: qHTS for Inhibitors of mutant isocitrate dehydrogenase 1 (IDH1): Cherrypicks in WT IDH1). Settings: WT IDH1 enzyme, NADPH diaphorase/resazurin fluorescence; series mostly up to 115 µM; activity change, negative = inhibition: at the top concentration.
Description: Unbiased genomic sequencing for 22 glioma genomes found recurrent mutation of isocitrate dehydrogenase 1 (IDH1) on chromosome 2q33-a gene encoding the cytosolic isoform of IIDH1associated with the tricarboxylic acid cycle (TCA) that catalyzes the oxidative decarboxylation of isocitrate, yielding alpha-ketoglutarate and CO2 via NADP+ to NADPH conversion. Subsequent studies confirmed the recurrent IDH mutations in up to 70% of secondary gliomas and in 10% of AML cases. […] This in effect defines IDH1 as an oncogene, and provides an extraordinary opportunity to discover chemical probes against mutant IDH1 that may translate into much needed new therapies for glioma and AML patients. QHTS-compatible fluorescent, enzymatic assay was developed to identify inhibitors of the IDH1 mutant (AID 602179). To identify selectivity of the identified inhibitors, a secondary enzymatic assay against the WT IDH1 was also developed. Inhibition of the WT IDH1 leads to a decrease in the amount of NADPH relative to a DMSO control and a concomitant decrease in the fluorescence of the diaphorase/resazurin enzyme product resorufin at 590 nm. Compounds were screened as a concentration-titration series that ranged from 115 uM to 0.20 uM. NIH Molecular Libraries Probe Production Network [MLPCN] NIH Chemical Genomics Center [NCGC] MLSCN Grant: R03 DA032129 PI Name: Dr. Lenny Dang
Enzyme buffer was dispensed into black, solid 1536-well plates at 3 microL/well in 20 mM Tris buffer, pH 7.5, containing final concentrations of 10 mM MgCl2, 20 mM NaCl, 0.05% BSA, 2 mM b-ME and 0.65 nM WT IDH1. Then, 23 nL of compounds or DMSO were delivered to each well using a pin tool. The substrate and detection buffer (1 uL; 20 mM Tris buffer, pH 7.5, containing final concentrations of 10 mM MgCl2, 20 mM NaCl, 0.05% BSA, 0.06 mM NADP+, 0.53 uM diaphorase, 0.012 mM resazurin and 0.08 mM isocitrate) was added to start the enzymatic reaction. The fluorescence intensity was monitored in kinetic mode on a ViewLux plate reader at 598 nm for 10 minutes (Ex 525, EM 598, bodipy mirror, 0.5 sec exposure). The % Activity was determined from the corrected fluorescence values. As no specific WT IDH1 inhibitors have been identified in the literature, 1x (0.65 nM) and 0x WT IDH1 enzyme controls (untreated) were included to normalize % Activity of identified inhibitors; 0x enzyme values corresponded to 100% Activity (full inhibition), while 1x WT IDH1 enzyme values were used to normalize 0% Activity (no inhibition). Concentration-response curves were fitted to the signals arising from the resulting fluorescence. The concentration-response curves were then classified based on curve quality (r2), response magnitude and degree of measured activity, and compounds were subsequently categorized based on their curve class. […] Keywords: Isocitrate dehydrogenase, IDH1, IDH1 R132H, 2-HG, 2-hydroxyglutarate, AML, glioma, MLSMR, MLPCN, NIH Roadmap, qHTS, NCGC
Also: nearly all actives have a fitted effect of over 55% in size.
Potency is read from the fitted curve at half-maximal effect.

Sequence of Isocitrate dehydrogenase [NADP] cytoplasmic (Homo sapiens) (O75874 whole entry, looked up, canonical isoform): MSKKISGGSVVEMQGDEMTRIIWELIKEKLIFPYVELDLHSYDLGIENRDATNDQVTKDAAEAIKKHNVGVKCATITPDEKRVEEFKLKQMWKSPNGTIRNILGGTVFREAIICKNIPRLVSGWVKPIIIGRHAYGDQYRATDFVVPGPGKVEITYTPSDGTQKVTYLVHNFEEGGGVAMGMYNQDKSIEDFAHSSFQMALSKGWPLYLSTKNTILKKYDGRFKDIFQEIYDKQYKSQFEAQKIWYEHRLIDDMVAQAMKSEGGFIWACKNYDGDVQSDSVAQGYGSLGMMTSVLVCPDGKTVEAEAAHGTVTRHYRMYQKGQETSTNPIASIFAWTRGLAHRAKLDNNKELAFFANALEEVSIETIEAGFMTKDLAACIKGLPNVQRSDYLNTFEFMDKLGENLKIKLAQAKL

Compound | activity change, negative = inhibition | Potency
CCOC(=O)c1ccc(N2C(=O)c3n[nH]c(-c4ccco4)c3C2c2ccc(O)cc2)cc1 (centres undefined) | -10.9% | 
COc1ccc(C(C(=O)NC2CCCCC2)N(C(=O)c2snc(C(N)=O)c2N)c2ccccc2OC)cc1 (centres undefined) | -5.01% | 
COc1ccc(/C=C2/SC(=O)N(CCCCCC(=O)Nc3ccccc3C(=O)O)C2=S)cc1 |  | 79.4 µM (active)
CCC(C)(C)NC(=O)C(c1cccn1C)N(Cc1ccc(C)cc1)C(=O)Cn1nnc2ccccc21 (centres undefined) | 4.89% | 
Cc1ccc(Nc2nc(CSc3nnc(-c4ccncc4)n3-c3ccccc3C)cs2)cc1 | -9.79% | 
CCCc1nc2c(c(=O)c3ccccc3n2C)c(=O)n1C1CCCCCC1 | 1.92% | 
C(=N/Nc1cc(N2CCOCC2)nc(N2CCOCC2)n1)/c1ccccc1 | -2.88% | 
CC(C)N(C(=O)CSc1nc(COc2ccccc2)nc2ccccc12)C(C)C | -3.75% | 
Cc1nc(-c2ccc(Cl)cc2)sc1C(=O)CBr | 7.04% | 
COc1cc2c(-c3ccc4c(c3)OCO4)c(-c3ccsc3)oc(=O)c2cc1OC | 2.94% | 
Cc1cccc(N(C(=O)Cc2cccs2)C(C(=O)NC2CCCC2)c2ccsc2)c1 (centres undefined) | -5.18% | 
Cn1c(COc2ccc(Cl)cc2)nc2ccccc2c1=O | -2.18% | 
CC(C)Nc1nc(N(c2ccccc2)c2ccccc2)nc(-n2ccnc2)n1 | -7.64% | 
CCCc1[nH]nc2c1C(c1ccc(OC)c(Cn3nc(C)c(Br)c3C)c1)C(C#N)=C(N)O2 (centres undefined) | 15.8% | 
CCOC(=O)c1oc2c(CN3CCN(CCO)CC3)c(O)c(CC)cc2c(=O)c1-c1nc2ccccc2s1 | 0.488% | 
O=C1c2cccc3cccc(c23)C(=O)N1CCCCCc1n[nH]c(=S)o1 | 25.5% | 
COc1cc(/C=C2/C(=O)ON=C2C)ccc1OCc1ccccc1F | 4.5% | 
CCCOc1ccc(C2c3c(-c4ccccc4O)n[nH]c3C(=O)N2Cc2cccnc2)cc1 (centres undefined) | 2.01% | 
COc1ccc(C(CCN(Cc2ccc(OC)c(OC)c2)C(=O)CCl)c2ccccc2)cc1 (centres undefined) | -5.8% | 
COC(=O)c1cccc(N(C(=O)c2ccco2)C(C(=O)NC2CCCC2)c2ccco2)c1 (centres undefined) | 4.88% | 
CCSc1nc2sc3c(c2c(=O)n1-c1ccc(C)cc1)CCN(C)C3 | -9.91% | 
N#CC1=C(N)C(C#N)(C#N)[C@H](c2ccsc2)[C@H]2COCC=C12 | 130% | 
CC(C)(C)c1ccc(S(=O)(=O)Nc2ccc(O)c(Sc3nc4ccccc4s3)c2)cc1 | 11.2% | 
COc1cc(/C=C2/SC(=S)N(Cc3ccccc3)C2=O)cc(OC)c1O | -23.7% | 
CCCCC(=O)NC(c1ccc(OC)c(OC)c1)c1ccc2cccnc2c1O (centres undefined) | -5.29% | 
COc1ccc(/C=N/Nc2cc(N3CCOCC3)nc(C)n2)c(OC)c1 | 3.66% | 
Cc1ccc2nc(N3C(=O)C(O)=C(C(=O)c4ccco4)C3c3cccc(O)c3)sc2c1 (centres undefined) | -9.63% | 
Cc1nc(C)c(C(=O)N(c2ccc(C)c(C)c2)C(C(=O)NCc2ccco2)c2ccccc2)s1 (centres undefined) | -5.09% | 
CCCNc1ncnc2c1c(-c1ccccc1)cn2-c1ccc(OCC)cc1 | -9.03% | 
